Test results from ChEMBL document CHEMBL4513216, “Probing the Open Global Health Chemical Diversity Library for Multistage-Active Starting Points for Next-Generation Antimalarials” (ACS Infect Dis, 2020).
Screen size: about 68,000 compounds; about 2,700 (4%) showed an effect of 50% or more. The sample holds strong results, similar compounds and a random draw of the others, so the mix is not that of the screen.

These molecules were tested on Plasmodium berghei (assay: Screen against P. berghei liver stage (PbLuc), transformed with Luciferase, at 2uM). Settings: tested at 2 uM.
Type: functional, HepG2
Molecule `COCCN(Cc1nccs1)C(=O)c1c(C)cc(C)[nH]c1=O` has an INHIBITION of -1.63%.
`COc1cc(CN2CCC3(CC2)[C@H](O)C[C@@H]3OCCO)ccc1F` showed an INHIBITION of -6.64%.
`O=C(C1CCOCC1)N1CCOC(CC2CCCCC2)C1` (configuration not stated) showed an INHIBITION of 28.91%.
Molecule `CN1CCCN(S(=O)(=O)c2cccc(C(=O)N3CCCCCC3)c2)CC1` has an INHIBITION of 54.75%.
`Cn1cnc2c1CCN(CC(=O)N(Cc1ccccc1F)C1CC1)C2` gave an INHIBITION of 18.99%.
For `c1ccc(Cn2ccnc2CN2CCOC(Cn3cccn3)C2)cc1` (configuration not stated), the INHIBITION was 11.1%.
For `CC[C@@H]1N(Cc2ccc(C)o2)CCC[C@]12CCC(=O)N2CCOC`, the INHIBITION was 33.74%.
Work on `O=C(NS(=O)(=O)c1ccccc1C(F)(F)F)c1cccc2c1OCCO2` yielded an INHIBITION of 37.69%.
Work on `CC(O)CN1CCN(C(=O)c2ccn(-c3cccc(Cl)c3)n2)CC1` (configuration not stated) yielded an INHIBITION of -42.32%.
With `C[C@@H]1C[C@@H]2CCN(Cc3ccccn3)C[C@H]2O1` the INHIBITION was 2.98%.
`CCc1nc2ccccc2c(=O)n1CC1(O)CCN(C(=O)COC)CC1` gave an INHIBITION of 56.99%.
With `CCc1nccn1CCCNC(=O)c1cnn(-c2ccccc2OC)c1` the INHIBITION was -9.69%.
Work on `COCCN1CCC(C(=O)c2cc(F)ccc2F)CC1` yielded an INHIBITION of -11.34%.
`Cn1cc(N2CCC(NC(=O)c3c(F)cccc3F)C2=O)cn1` (configuration not stated) gave an INHIBITION of 31.98%.
Molecule `c1ccc(-c2nc(CCNC3CCOC4(CCOCC4)C3)no2)cc1` (configuration not stated) has an INHIBITION of 58.53%.
`Cc1cc(C(=O)NCc2cnn(C)c2C)nc(N2CCCCCC2)n1` gave an INHIBITION of -5.59%.
`CC(CC(=O)NCCNS(C)(=O)=O)C1CCCCC1` (configuration not stated) showed an INHIBITION of -13.76%.
`COCc1nnc(C(=O)N2CCCC(O)C2)o1` (configuration not stated) gave an INHIBITION of 30.88%.
Molecule `Cn1ncc2c1C(COCC1CC1)CN(S(C)(=O)=O)C2` (configuration not stated) has an INHIBITION of 51.72%.
With `CCn1nc(C)c(CNC(=O)c2nnc3ccc(Cl)cc3n2)c1C` the INHIBITION was 26.56%.
Molecule `O=C(CC1CC1)N[C@@H]1CN(Cc2ccoc2)C[C@@H]2CCCO[C@@H]21` has an INHIBITION of 35.89%.
`Cc1noc(C)c1CCC(=O)N1CCN(CCn2cccn2)CC1` was tested, and the INHIBITION was 2.18%.
For `CCCc1cc(NC2CCc3ncnn3C2)n2ncnc2n1` (configuration not stated), the INHIBITION was 8.91%.
Work on `CC(=O)NCC(=O)N1CCCC2(CCC(=O)N(CCc3c[nH]cn3)C2)C1` (configuration not stated) yielded an INHIBITION of -53.74%.
For `CN(CCCOc1ccccc1Cl)C(=O)CN1CCCCCC1=O`, the INHIBITION was 50.42%.
For `CCCS(=O)(=O)N1CCC2(CC1)CN(CC1CCOC1)c1ccccc12` (configuration not stated), the INHIBITION was 27.67%.
For `O=C1CC[C@H]2CN(Cc3cccc(F)c3)CC[C@H]2N1CCc1c[nH]cn1`, the INHIBITION was -13.3%.
Work on `CCOc1cc(C)nc(N2CCN(C(=O)c3cn[nH]c3CC)CC2)n1` yielded an INHIBITION of 38.76%.
Work on `CCC1=N[C@@]2(CC[C@@H]3CN(CC4CC4)C[C@@H]32)C(=O)N1` yielded an INHIBITION of -26.61%.
With `O=C(O)c1cnc(N2CCC(c3nccn3CC3CC3)CC2)c(Cl)c1` the INHIBITION was 60.39%.
`CCc1ccccc1CN1CCn2nc(CNC(C)=O)cc2C1` gave an INHIBITION of -31.66%.
With `Cc1cccc(-c2noc(CN3CCCC(Cn4cncn4)C3)n2)c1` (configuration not stated) the INHIBITION was 54.85%.
`O=C(NC1CCCC1)c1nc(COc2ccc3c(c2)OCO3)no1` was tested, and the INHIBITION was -11.86%.
Molecule `CCCc1nc(C)c(C(=O)NS(=O)(=O)c2ccc(C#N)cc2)s1` has an INHIBITION of 55.63%.
In the case of `Cc1cc(C(O)CCNC(=O)c2ccc(Cl)s2)c(C)o1` (configuration not stated), the INHIBITION is reported as -16.88%.
`CCNC(=O)N(C)C(c1cccnc1)C(C)C` (configuration not stated) was tested, and the INHIBITION was 42.2%.
For `Fc1ccc(C(CNc2ccncn2)N2CCCC2)cc1` (configuration not stated), the INHIBITION was 30.93%.
With `COc1cccc(C(=O)NS(=O)(=O)c2cccc(C#N)c2)c1` the INHIBITION was -49.9%.
`Cc1cnc2c(S(=O)(=O)N(C)C3CCS(=O)(=O)C3)cccc2c1` (configuration not stated) showed an INHIBITION of 47.87%.
For `COc1cc(N2CCOC(c3ccc(F)cc3)C2)ncn1` (configuration not stated), the INHIBITION was 19.27%.
In the case of `O=C1CN(C(=O)c2cccc(OCc3cscn3)c2)CCN1`, the INHIBITION is reported as -7.02%.
`Cn1nc2c(cc1=O)CN(Cc1nc(-c3ccco3)no1)CC2` showed an INHIBITION of -0.05%.
For `CN(CC1CCCC1)C(=O)c1cn(C)nc1-c1cccnc1`, the INHIBITION was 32.67%.
`CCN(C(=O)c1cc2c([nH]c1=O)CCCC2=O)C1CCCCC1` gave an INHIBITION of -58.06%.
Work on `CN(Cc1cn2c(n1)CN(CC1CCOC1)CC2)Cc1ccco1` (configuration not stated) yielded an INHIBITION of -0.38%.
`O=C1CCC(c2ccccc2)(c2ccccc2)CN1CCO` gave an INHIBITION of 22%.
In the case of `CC(C)[C@@H]1CN(CC(=O)NCc2ccco2)C[C@H]1NS(=O)(=O)N(C)C`, the INHIBITION is reported as -30.53%.
`CC(=O)N1CCCC(C(=O)NCCc2ccc(F)c(Br)c2)C1` (configuration not stated) showed an INHIBITION of 63.17%.
`CNC(=O)C1Cn2ccnc2C2(CCN(Cc3cccc(C)n3)CC2)O1` (configuration not stated) was tested, and the INHIBITION was -15.95%.
`CCc1nn(C)c2[nH]nc(NC(=O)c3cccnc3NC(C)C)c12` was tested, and the INHIBITION was 54.87%.
In the case of `Cc1cc(CN2CC[C@H]3C[C@H](c4nc(C5CC5)cs4)O[C@@H]3C2)no1`, the INHIBITION is reported as 35.84%.
With `CC(c1cn2ncsc2n1)n1cc2[nH]cccc-2c1=O` (configuration not stated) the INHIBITION was 30.09%.
In the case of `FC1(F)CCN(Cc2cccnc2)CC12CCN(c1ccccc1)C2` (configuration not stated), the INHIBITION is reported as 31.41%.
Molecule `CCc1nccn1-c1cccc(C2CCN(C(=O)COC)CC2)n1` has an INHIBITION of 47.4%.
For `O=C1NCC2(CCCN(C(=O)c3ccc4c(c3)OCCO4)CC2)O1` (configuration not stated), the INHIBITION was 24.36%.
`Cc1ccc(C)c(OC(C)C(=O)Nc2cccnc2)c1` (configuration not stated) was tested, and the INHIBITION was 1.42%.
Work on `CN(C(=O)c1ccon1)[C@@H]1CCC[C@@H](Oc2ccccc2)[C@@H]1O` yielded an INHIBITION of 44.9%.
`CCOC(=O)c1cnn(-c2cc(Oc3cccc(C)c3)ncn2)c1N` showed an INHIBITION of -58.53%.
With `Cn1ccnc1SCCNC1CCN(c2ncccn2)CC1` the INHIBITION was 50.98%.
`COC(=O)c1cccc(C(=O)N2CCN(c3cc(Cl)ccc3C)CC2)n1` was tested, and the INHIBITION was 18.76%.
For `CCCc1nc(C)cc(N2Cc3cnn(CCO)c3C2)n1`, the INHIBITION was -18.52%.
For `Cc1cc(C)cc(CN2CCN(Cc3cccc(CCN)c3)CC2=O)c1`, the INHIBITION was 61.75%.
`O=C(NCC1CCOC1)c1cc(-c2cccc(Cl)c2)[nH]n1` (configuration not stated) gave an INHIBITION of 47.03%.
In the case of `N#Cc1ccc(C(=O)N2CCc3c(COCC4CC4)cncc3C2)cc1`, the INHIBITION is reported as -20.87%.
Work on `CCOCC1c2c(ncn2C)CCN1C(=O)c1cscn1` (configuration not stated) yielded an INHIBITION of 16.78%.
`CCC(C)Oc1ccc(CNCCc2c[nH]cn2)cc1Cl` (configuration not stated) was tested, and the INHIBITION was 12.15%.
For `CN(C)CCN1CC[C@@H]2O[C@@H](COCC(=O)N3CCCC3)CC[C@@H]21`, the INHIBITION was -30.82%.
